From PubChem
NadD block: blocks S. aureus nicotinate mononucleotide adenylyltransferase; 360,000 compounds, 0.78% hits; inhibition, % at 20 µM; purified NadD enzyme, colorimetric absorbance read-out; in the data active = inhibition above about 26%
rCAG binder: molecules binding r(CAG) RNA repeats | AID 651821 | r(CAG) RNA repeat, TO-PRO-1 dye displacement fluorescence | 370,000 compounds, 1.3% hits | inhibition, % at 3 µM;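 active = inhibition above the plate cutoff, the mean of all test compounds on that plate plus 3 SD, cut at about 35% in these data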;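 note: 0% = DMSO alone and 100% = 100 µM mitoxantrone as full dye displacement; higher means more dye released from RNA so lower well fluorescence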
MsrA act: bovine methionine sulfoxide reductase A activation; 360,000 compounds, 0.3% hits; activation, % at 10.6 µM; purified bovine MsrA, absorbance read-out; in the data active = activation above about 7.5%;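 note: 0% = vehicle and 100% = reference activator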
DAGLB inhibitor: blocks human DAGLB lipase activity; HEK293T DAGLB membrane lysate, EnzChek fluorogenic substrate; 340,000 compounds, 0.059% hits; inhibition, % at 5.17 µM; Q8NCG7; AID 504411; in the data active = inhibition above about 34%;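 note: 0% = enzyme with vehicle and 100% = wells lacking enzyme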
Target sequence (Q8NCG7 whole entry, looked up): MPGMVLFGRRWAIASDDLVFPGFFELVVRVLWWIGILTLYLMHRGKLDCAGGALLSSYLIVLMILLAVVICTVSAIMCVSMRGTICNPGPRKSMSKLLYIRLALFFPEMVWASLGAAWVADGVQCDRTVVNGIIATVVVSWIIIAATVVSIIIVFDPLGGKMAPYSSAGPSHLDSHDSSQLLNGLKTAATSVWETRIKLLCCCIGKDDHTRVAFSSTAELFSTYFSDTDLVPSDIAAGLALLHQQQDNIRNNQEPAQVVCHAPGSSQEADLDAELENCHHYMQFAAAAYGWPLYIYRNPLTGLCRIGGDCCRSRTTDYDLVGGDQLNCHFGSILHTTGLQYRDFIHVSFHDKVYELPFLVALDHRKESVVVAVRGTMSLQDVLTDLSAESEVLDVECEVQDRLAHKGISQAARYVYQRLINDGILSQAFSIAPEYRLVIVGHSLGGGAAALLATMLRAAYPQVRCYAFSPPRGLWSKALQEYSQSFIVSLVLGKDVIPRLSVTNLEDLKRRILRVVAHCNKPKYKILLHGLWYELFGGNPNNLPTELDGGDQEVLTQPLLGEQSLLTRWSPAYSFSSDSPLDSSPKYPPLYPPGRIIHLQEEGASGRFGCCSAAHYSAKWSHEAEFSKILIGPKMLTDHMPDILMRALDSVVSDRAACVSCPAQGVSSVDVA
MsrA inh: bovine MsrA inhibition. purified bovine MsrA, absorbance read-out. inhibition, % at 15.5 µM. 360,000 compounds, 0.75% hits. AID 651718; in the data active = inhibition above about 4.5%;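 note: 0% = vehicle wells with enzyme and 100% = reference inhibitor wells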
DSG3 Ab inh: human desmoglein-3 autoantibody binding inhibition; binding (percent of control), % at 10 µM; DSG3-coupled beads, scFv-anti-DSG3-GFP binding, flow cytometry; stronger effect = lower value; 310,000 compounds, 0.48% hits; P32926;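 active = binding more than 3 SD below its plate's average and above zero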;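 note: hits lower antibody fragment binding to DSG3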
NadD inh conf: confirmation of Staphylococcus aureus NadD inhibitors; shares compounds with NadD block; purified S. aureus NadD, colorimetric enzyme assay; inhibition, % at 20 µM; 2,000 compounds, 13% hits; in the data active = inhibition mostly above about 42%, no sharp cut-off; inactive = mostly below about 42%
The depositor's hits bear a star. Hits are enriched below; roughly 3.2% of the tested compounds scored in any of these assays.

Screening O=c1cc(-c2ccc(OCc3ccccc3)cc2)oc2cc(OCc3ccccc3)cc(OCc3ccccc3)c12 returned NadD block 42*, rCAG binder 10, MsrA act -1, DAGLB inhibitor -5, MsrA inh 2, DSG3 Ab inh 86 and NadD inh conf 13.
Screening CCOC(=O)[C@@]12CCCC3=C1N(CCC3)C(=O)[C@H]2CC(=O)NCc1cccc(C(F)(F)F)c1 returned rCAG binder -2.
For COc1ccccc1/C=C/C(=O)NC(=S)Nc1ccc(S(=O)(=O)N(C)c2ccccc2)cc1 the results were NadD block 34*, rCAG binder 6, MsrA act -2, DAGLB inhibitor 2, MsrA inh 0, DSG3 Ab inh 99 and NadD inh conf 6.
`CCOC(=O)c1ccc2c(c1)nc(SC/C(O)=C(\C#N)c1nc3ccccc3[nH]1)n2CC` gave NadD block 33*, rCAG binder 5, MsrA act -4, DAGLB inhibitor -2, MsrA inh 0, DSG3 Ab inh 101 and NadD inh conf 15.
For O=[N+]([O-])c1ccc(Nc2nc(NC3CCCCC3)nc(N3CCCC3)n2)cc1 the results were NadD block 39*, rCAG binder 1, MsrA act -10, DAGLB inhibitor 0, MsrA inh -1, DSG3 Ab inh 84 and NadD inh conf 11.
Screening O=c1[nH]c2ccc(Cl)cc2c(-c2ccccc2)c1SC(=S)N1CCCCC1 returned NadD block 37*, rCAG binder 9, MsrA act -1, DAGLB inhibitor 6, MsrA inh 1, DSG3 Ab inh 97 and NadD inh conf 7.
Screening COc1ccc(/C=C(\C#N)C(=O)OCC(=O)Nc2ccc(-c3nc4ccc(C)cc4s3)cc2)cc1 returned NadD block 29*, rCAG binder 8, MsrA act -3, DAGLB inhibitor 0, MsrA inh 0, DSG3 Ab inh 91 and NadD inh conf 6.
`CCCCCC[C@H](CN(CCCC)S(C)(=O)=O)c1ccccc1` gave rCAG binder 0.
`O=C(Nc1cccc(C(F)(F)F)c1)Nc1nnc([C@H]2C[C@H](O)[C@@H](CO)O2)s1` gave NadD block -1, rCAG binder 19, MsrA act -2 and MsrA inh 0.
Screening Cc1ccc(OC[C@@H](O)CN2CCC(C(O)(c3ccccc3)c3ccccc3)CC2)cc1 returned rCAG binder 1.
O=c1[nH]c(NNC(=S)NCc2ccccc2)nc2c1C1(CCCCC1)Cc1ccccc1-2 was read as NadD block 37*, rCAG binder 18, MsrA act -12, DAGLB inhibitor 3, MsrA inh 0, DSG3 Ab inh 87 and NadD inh conf 53*.
Screening O=C1O[C@@H](c2ccccc2)C[C@@H](O)C(=O)CCCc2ccccc21 returned NadD block -10, rCAG binder 2, MsrA act -2 and MsrA inh 0.
For O=C(Nc1ccc(C2=NCCN2)cc1)c1ccc(C(=O)Nc2ccc(C3=NCCN3)cc2)c(Cl)c1 the results were NadD block 30*, rCAG binder 10, MsrA act 0, DAGLB inhibitor 3, MsrA inh 1, DSG3 Ab inh inconclusive and NadD inh conf 13.
O=C(Nc1nnc(-c2cccs2)o1)c1cc(-c2ccccc2)nc2ccccc12 was read as NadD block 55*, rCAG binder 44*, MsrA act -7, DAGLB inhibitor 9, MsrA inh 2, DSG3 Ab inh 95 and NadD inh conf 51*.
`CC(C)(C)OC(=O)N[C@@H]1C=CC(=O)C1` gave rCAG binder 0 and MsrA inh 0.
`CC(=O)Nc1cc(-c2ccccc2Cl)cn2c(-c3ccc(S(C)(=O)=O)cc3)cnc12` gave NadD block 10, rCAG binder 18, MsrA act 0 and MsrA inh 1.
CC(=O)Nc1cccc(-c2ccnc3c2CC(C(=O)NCc2cccc(Cl)c2)O3)c1 (stereo not drawn) was read as NadD block 1, rCAG binder 2, MsrA act -1 and MsrA inh 0.
`N#CC1=C(S)N=C(N)C(c2nc(-c3ccccc3)cs2)C12CCCCC2` (stereo not drawn) gave NadD block 52*, rCAG binder 12, MsrA act -3, DAGLB inhibitor 5, MsrA inh 0, DSG3 Ab inh 94 and NadD inh conf 75*.
`COc1ccc(CN(C)CC(=O)Nc2cc3oc4ccccc4c3cc2OC)c(OC)c1` gave NadD block 1, rCAG binder 2, MsrA act -4, DAGLB inhibitor -2, MsrA inh 0 and DSG3 Ab inh 143.
`C[C@]12c3[nH]c4cc(-c5ccco5)ccc4c3CCN1C(=O)[C@@H](CC(=O)NCC13CC4CC(CC(C4)C1)C3)C[C@@H]2C(=O)N1CCCCC1` gave NadD block 50*, rCAG binder 17, MsrA act -1, DAGLB inhibitor 3, MsrA inh 2, DSG3 Ab inh 101 and NadD inh conf 13.
Screening COc1ccccc1NS(=O)(=O)c1cccc(C(=O)N/N=C/c2c(C)nn(-c3ccccc3)c2N2CCCC2)c1 returned NadD block 24, rCAG binder 9, MsrA act -6, DAGLB inhibitor 0, MsrA inh 1 and DSG3 Ab inh 95.
Screening CCN(CC)S(=O)(=O)c1cc(NC(=O)COC(=O)c2ccc(NC(=O)CC#N)cc2)ccc1C returned NadD block 33*, rCAG binder 23, MsrA act 4, DAGLB inhibitor -4, MsrA inh -1, DSG3 Ab inh 87 and NadD inh conf 14.
For O=c1[nH]c2ccc(Cl)cc2c(-c2ccccc2)c1SC(=S)N1CCOCC1 the results were NadD block 40*, rCAG binder 3, MsrA act -2, DAGLB inhibitor 12, MsrA inh 0, DSG3 Ab inh 99 and NadD inh conf -8.
For CC(=O)Oc1ccc(C(=O)[C@H]2[C@H]3C(=O)N(c4ccc5ccccc5c4)C(=O)[C@H]3[C@@H]3C=CC=NN32)cc1 the results were NadD block 40*, rCAG binder 18, MsrA act -2, DAGLB inhibitor 7, MsrA inh 0, DSG3 Ab inh 103 and NadD inh conf 16.
Screening CC(C=CC(O)=C1C(=O)CNC1=O)=C[C@@H](C)C1OC2(C)OC(C(=O)C3O[C@@]32C)C1C (stereo partly drawn) returned NadD block -4, rCAG binder 8, MsrA act -4 and MsrA inh 0.
